# aSyn 5UTR act – Activators via SNCA 5'UTR binding, MLPCN. alpha-synuclein 5'UTR reporter, activators screen. activity score, % (tested at 7.5 µM), hits read low. actives 7.1% (n = 300,000). AID 1814, 2009; in the data active = activity score below about -60%
# * marks the source's active call; other numbers are inactive results. Only a sample is shown.
SMILES,aSyn 5UTR act
O=C(Nc1ccccc1F)Nc1ccccc1Br,-106.1*
O=C(/C=C/c1ccc(Cl)cc1Cl)NC(=S)Nc1ccc(CN2CCOCC2)cc1,-71.1*
COc1ccc(C(=O)Nc2nccs2)cc1[N+](=O)[O-],-73.6*
CSc1ncc(CN2CCCC(C(=O)c3ccc(C(C)(C)C)cc3)C2)cn1 (configuration not stated),-87.7*
COC(=O)Cn1ncn2c(cc3oc(C)cc32)c1=O,-118.5*
O=C(Cn1nc(C(=O)O)c2ccccc2c1=O)Nc1nc(-c2ccccc2)cs1,-70.9*
Cc1ccn(C(=O)c2ccc(NC(=O)C3CCCCC3)cc2)n1,-70.4*
CSc1ccc(CNC(=O)Cc2ccc(NC(=O)C3=C(C)OCCS3)cc2)cc1,-152.8*
C/C(=N/NC(=O)c1ccoc1C)C12CC3CC(CC(C3)C1)C2,-158.2*
COc1cccc(NC(=O)Nc2ccc3c(c2)OCO3)c1,-111.0*
CC(NC(=O)c1ccc([N+](=O)[O-])o1)C12CC3CC(CC(C3)C1)C2 (configuration not stated),-168.0*
O=[N+]([O-])c1ccccc1S(=O)(=O)Oc1ccc(C(=S)N2CCOCC2)cc1,-62.3*
Cc1ccc(NC(=O)c2ccc3c(c2)CCN3S(C)(=O)=O)cc1C,-111.6*
CC(C)NC(=O)c1ccc(COc2ccc(C(C)(C)C)cc2)o1,-135.7*
COc1ccc2nc(-n3c(C)ccc3C)sc2c1,-62.2*
CCOC(=O)c1ccccc1NC(=O)CSc1ccc(-c2ccccn2)nn1,68.7
Brc1ccccc1-n1nnc(-c2nccs2)n1,-96.7*
CCn1c(-c2cccnc2Cl)nc2cc(Cl)c(Cl)cc21,-118.7*
Cc1cc(Cl)ccc1NC(=O)c1ccc2c(c1)OCO2,-230.6*
O=C(Nc1ccc2c(c1)OCCO2)c1cccc(Cl)c1Cl,-140.1*
O=C(Nc1ccn(Cc2ccccc2)n1)c1ccc(F)cc1,-120.1*
Cc1ccc2c(c1)NC(=O)c1cccnc1N2,-140.3*
COC(=O)c1sc(NC(=O)/C=C/c2ccc(C)cc2)nc1C,-71.4*
COc1ccc(C(=O)Cn2cnc3ccccc3c2=O)c(OC)c1,-96.3*
Cc1cc(/C=C(\C#N)C(=O)Nc2ccccc2F)c(C)[nH]1,-128.8*
SMILES,aSyn 5UTR act
O=C(Nc1ccc(N2CCOCC2)c(Cl)c1)c1ccccc1F,-172.0*
C=CCn1cccc(C(=O)Nc2ccc(OC)c(Cl)c2)c1=O,-83.9*
CCCn1c(=O)c(C(=O)N/N=C/c2ccccc2F)c(O)c2ccccc21,-94.9*
CCOC(=O)c1c(C)oc2c1c(CN1CCN(C(=O)OCC)CC1)c(O)c1ccccc12,-205.3*
C/C(=N/NC(=O)c1ccoc1C)c1cccc(NC(=O)C2CC2)c1,-114.8*
Clc1ccc(-c2nc3ccncc3[nH]2)cc1,-100.5*
CC(C)c1ccc(NC(=O)c2cccnc2)cc1,-247.3*
CCCc1cc(C(=O)NCc2cccs2)no1,-140.7*
O=C(NCc1ccc(F)cc1)Nc1cccc(Cl)c1,-149.0*
Fc1cccc2sc(Nc3nnc(-c4ccccc4)o3)nc12,-89.5*
CN(C)C(=O)c1cc(C(=O)c2ccc(C(F)(F)F)cc2F)c[nH]1,-68.2*
O=[N+]([O-])c1ccccc1-c1ccc(C(=S)N2CCCCC2)o1,-107.3*
O=C(CN1CCN(Cc2ccccc2)CC1)N/N=C/C=C/c1ccco1,-94.6*
COc1ccc(-n2ncc3c(N4CCCCC4)ncnc32)cc1,101.2
O=C(Nc1ccc(-n2cnnn2)cc1)c1cn2ccccc2n1,-88.5*
Cc1ccc(-n2nnc(-c3cc4ccccc4nc3Cl)n2)cc1,-148.2*
CCOc1ccc(NC(=O)Nc2ccccc2SC)cc1,-141.7*
CN(C)c1ccc(/C=C2\CCC/C(=C\c3ccccc3)C2=O)cc1,-81.1*
CCS(=O)(=O)c1nc(S(=O)(=O)c2ccc(C)cc2)c(N2CC(C)OC(C)C2)s1 (configuration not stated),-104.5*
Cc1ccc(O)c(/C=N/NC(=O)Cc2ccc(Cl)cc2)c1,61.5
Cc1ccc2cc(CN(CC3CCCO3)S(=O)(=O)c3ccc4c(c3)OCCO4)c(=O)[nH]c2c1C (configuration not stated),-108.0*
COc1ccc(NC(=O)Nc2ccc([N+](=O)[O-])cc2)cn1,-102.1*
CCOC(=O)Cn1cnc2c(cnn2-c2ccc(Cl)cc2)c1=O,-65.2*
CSc1ccc(/C=C/C(=O)c2c(O)cc(C)oc2=O)cc1,-117.5*
O=C(CN1CC(=O)Oc2ccccc21)NCc1ccco1,-97.2*
SMILES,aSyn 5UTR act
Cc1ccccc1N=CC1=C(O)c2ccccc2C1=O,-138.4*
Cc1cc(C)nc(/N=C(\N)Nc2ccc(F)c([N+](=O)[O-])c2)n1,-124.1*
CCOc1cc(N(CC)CC)ccc1/C=C(/C#N)c1nc2ccccc2[nH]1,-107.4*
COCc1nc2oc3ccc(F)cc3c(=O)c2cc1C(=O)OC,-108.3*
CN(C)c1ccc(P(=O)(Nc2ccccc2)N2CCOCC2)c(NC(=O)c2cccs2)c1 (configuration not stated),-99.9*
COc1cccc2c1C(=O)c1c(O)c3c(c(O)c1C2=O)C[C@@](O)(C(=O)CO)C[C@@H]3O[C@H]1C[C@H](N)[C@@H](O)[C@H](C)O1,109.3
O=C(N/N=C/c1ccc(-c2cccc([N+](=O)[O-])c2)o1)c1cccs1,-118.4*
O=C(Nc1ncc([N+](=O)[O-])s1)c1cccs1,-106.1*
C(=C\c1cc(/C=C/c2ccccc2)ncn1)/c1ccccc1,-144.9*
Oc1ccccc1-c1nnc(COc2ccccc2)o1,-87.9*
COc1cc(C)ccc1OCCOc1c(C)cccc1Cl,-108.2*
C=CCNc1nnc(Sc2ncccc2[N+](=O)[O-])s1,-114.7*
O=C(Nc1ccc(Cl)cc1)Nc1ccc2c(c1)OCO2,-133.9*

# High-throughput results: PubChem BioAssay, Broad Institute
